# Records with an inconclusive call do not appear. A number with no mark means an inactive call. Activity calls are given as the source filed them. Calls come from the whole dose curve; as a rule, active = well fitted inhibition curve with a large enough effect; inconclusive = small, poorly fitted or top-dose-only effect; inactive = no such curve, though single readings can be large or run the other way.
# Tested on: Zika virus NS2B-NS3 protease (unlinked complex)
# Test: Primary screen GU Rhodamine qHTS for Zika virus inhibitors: Unlinked NS2B-NS3 protease assay (AID 1347159); note: nearly all actives have a fitted effect of over 60% in size
# Conditions: Recombinant ZIKV NS2B-NS3 protease, Rhodamine110 substrate fluorescence; series mostly up to 107 µM; activity change, negative = inhibition: at the top concentration
# Procedure, shortened: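 Percent inhibition came from the 15-min rise in Rhodamine110 fluorescence (1.5 microM substrate, ~15% conversion), normalized to no-inhibitor and no-enzyme wells and Hill-fitted. Unlinked protease, 25 nM, pH 8.0 Tris buffer; compounds up to 114 microM, 15-min preincubation.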
# % is set by controls: 0 for no effect and ±100 for the full control effect; potency is the fitted concentration of half-maximal effect.
SMILES,"activity change, negative = inhibition",Potency
c1cc(NCCc2c[nH]c3ccccc23)cc(Nc2ccncc2)c1,104%,–
Clc1ncoc1-c1c[nH]c2ccccc12,-0.569%,–
CCCCC1CCC(c2nc(-c3ccncc3)no2)CC1 (centres undefined),11.4%,–
COC(=O)C1=CO[C@@H](O[C@@H]2O[C@H](CO)[C@@H](O)[C@H](O)[C@H]2O)[C@H]2[C@@H]1C=C[C@]21C=C([C@H](C)OC(=O)/C=C/c2ccc(O)cc2)C(=O)O1,26.9% [at 32.5 µM],–
Fc1ccc(-c2nc(-c3c(F)cccc3F)[nH]c2-c2ccncc2)cc1,10.7%,–
CC(=O)O[C@@H]1[C@@H](OC(C)=O)[C@H](C)O[C@@H](O[C@H]2[C@@H]3C=CO[C@@H](O[C@@H]4O[C@H](CO)[C@@H](O)[C@H](O)[C@H]4O)[C@@H]3[C@@]3(CO)O[C@@H]23)[C@@H]1OC(=O)/C=C/c1ccccc1,11.6% [at 32.5 µM],–
OC(CC1c2ccccc2-c2cncn21)C1CCCCC1 (centres undefined),13.4%,–
C=C(C)[C@@H]1CC[C@]2(C(=O)O)CC[C@]3(C(=O)O)[C@H](CCC4[C@@]5(C)CCC(=O)C(C)(C)C5CC[C@]43C)C12 (some centres undefined),-29.8% [at 57.1 µM],–
COC(=O)CC[C@@H](C)C1CCC2C3CCC4C[C@H](OC(C)=O)CCC4(C)C3C[C@H](O)C21C (some centres undefined),-3.67%,–
COC1C(O)C(OC2CCC3(C)C(CCC45CCC6C7(COC(=O)C7)OC4(O)C6(C)CCC35)C2)OC(C)C1OC1OC(CO)C(OC2OC(CO)C(O)C(O)C2O)C(O)C1O (centres undefined),4.36% [at 32.5 µM],–
CC(C)C[C@@H]1NC(=O)[C@@H](Cc2ccccc2)NC(=O)C(CCCCCC(=O)C2CO2)NC(=O)[C@@H]2CCCCN2C1=O (some centres undefined),3.35% [at 57.1 µM],–
CN1CCN(C2=Nc3ccccc3Nc3ccc(OS(=O)(=O)C(F)(F)F)cc32)CC1,8.62%,–
C[C@@H]1O[C@@H](O[C@H]2[C@@H]3C=CO[C@@H](O[C@@H]4O[C@H](CO)[C@@H](O)[C@H](O)[C@H]4O)[C@@H]3[C@@]3(CO)O[C@@H]23)[C@H](O)[C@H](OC(=O)/C=C/c2ccccc2)[C@H]1O,5.68% [at 32.5 µM],–
CC(C)C[C@@H](C(=O)N[C@@H](Cc1ccc(OCc2ccccc2)cc1)C(=O)NC(C)(C)C)N(C)Cc1ccc(C(C)(C)C)cc1,24.6%,–
O=S(=O)(Nc1ccccc1N1CCCCC1)c1ccc(Cl)s1,-9.59%,–
CC(C)NC(=O)COc1cccc(-c2nc(Nc3ccc4[nH]ncc4c3)c3ccccc3n2)c1,-4.9%,–
Cc1ccc(CNc2ncnc3ccc(-c4ccc(CO)o4)cc23)o1,-1.09%,–
Cc1cc2occ(CN(C)CCN(C)Cc3cn(-c4cccc(C(F)(F)F)c4)c4ccccc34)c(=O)c2cc1C,157%,–
CC(C)(O)C1Cc2c(ccc(C(=O)CCc3ccccc3)c2O)O1 (centres undefined),-3.3%,–
Cc1[nH]c(/C=C2\C(=O)Nc3cc(-c4ccccc4)ccc32)c(C)c1CCC(=O)O,–,1780 nM (active)

SMILES,"activity change, negative = inhibition",Potency
Nc1nccc(-c2c(-c3ccc(F)cc3)ncn2C2CCCCC2)n1,118%,–
N[C@@H]1c2cccnc2[C@H](OC(=O)N2CCC(n3c(=O)[nH]c4ncccc43)CC2)CC[C@H]1c1cccc(F)c1F,-15.7%,–
CC[C@@H](C)[C@@H]1OC2(C=C[C@H]1C)C[C@@H]1C[C@H](C/C=C(\C)[C@H](O[C@H]3C[C@H](OC)[C@H](O[C@H]4C[C@H](OC)[C@H](NC(C)=O)[C@H](C)O4)[C@H](C)O3)[C@H](C)/C=C/C=C3\CO[C@H]4[C@H](O)C(C)=C[C@@H](C(=O)O1)[C@@]34O)O2 (some centres undefined),0%,–
C[C@@H]1CC[C@]2(C(=O)O)CC[C@]3(C)C(=CCC4[C@@]5(C)CC[C@H](O)[C@](C)(C(=O)O)C5CC[C@]43C)C2[C@]1(C)O (some centres undefined),21.4% [at 57.1 µM],–
C=C(C)Cn1c(SCC(=O)c2cccs2)nc2sc3c(c2c1=O)CCCC3,-2.21%,–
CCn1c(-c2nonc2N)nc2c(C#CCO)ncc(OCCCN)c21,20.7%,–
O=C(CN1C2=NCCN2c2ccccc21)c1ccc(-c2ccccc2)cc1,182%,–
COc1ccccc1OCCN1CC(COc2cccc3[nH]c4ccccc4c23)OCC1=O (centres undefined),29%,–
CCNC1(C(N)=O)CCN(c2ncnc3c2nc(-c2ccccc2Cl)n3-c2ccc(Cl)cc2)CC1,23.7%,–
C[C@H](Nc1cc2c(-c3ccc4c(c3)OCO4)noc2cn1)c1ccccc1,-15.9%,–
COC1CC(=O)C23C(=O)NC(CC(C)C)C2C(C)C(C)=CC3/C=C(\C)CCCC1O (centres undefined),-10.8% [at 57.1 µM],–
C=C1C(=O)O[C@@H]2C3=C(C)CCC[C@]3(C)CC[C@@]12O,-18.5%,–
O=C(NCCN1CCC(n2c(=O)[nH]c3ccccc32)CC1)c1ccc2ccccc2c1,55.1%,–
C=CCc1ccc(OC(C)Cc2ccc(OC)c(OC)c2)c(OC)c1 (centres undefined),7.36%,–
O=C1Nc2ccccc2-c2nc3ccccc3c(=O)n2-c2c(O)cccc21,-15.1%,–
Fc1ccc(N2CCN(CCC3OCCc4ccccc43)CC2)cc1 (centres undefined),35.9%,–
COc1ccccc1OCCNCC(O)CCOc1cccc2[nH]c3ccccc3c12 (centres undefined),163%,–
CCO[C@H]1CN(C2CCC(O)(c3ccc4c(c3)OCO4)CC2)C[C@@H]1NC(=O)CNC(=O)c1cccc(C(F)(F)F)c1 (some centres undefined),31.1%,–
Cn1sc(=O)n(Cc2ccccc2)c1=O,-22.3%,–
